An excerpt weighted towards active compounds, which were near 7.3% of everything screened.
SMN2 splice up: increases expression of the SMN2 splice variant | HEK293 SMN2-luciferase splicing reporter, luminescence, 30-36 h | Potency, µM (doses to about 46.1 µM), for the others: top-dose activity change, positive = activation, actives largely listed as activators | 210,000 tested, 2.8% active | AID 1458; further: % of control where 0% means no effect; nearly all actives have a fitted effect of over 55% in size
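HEK293 cells carry an SMN2 […]–luciferase reporter in which exon 7 inclusion puts luciferase in frame. Cells were plated 10-12 h before compound addition, then incubated 30-36 h at 37C. ONE-Glo luminescence was read; sodium butyrate at 4.5 mM final served as control.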
Rab9 prom act: activates the Rab9 promoter | Huh7 Rab9 promoter-luciferase reporter, luminescence, 24 h | Potency, µM (series often up to 9.22 µM), for inactives: at the top dose activation, negative = inhibition, most hits filed as activators | 320,000 tested, 2.8% active; further: % of control where 0% means no effect; nearly all actives have a fitted effect of over 60% in size
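Using Huh7 cells stably transfected with Rab9 promoter–luciferase, compounds were incubated 24 h at 37 °C, 5% CO2; luciferase luminescence was read 10 min after reagent addition.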
NPC1 promoter act: activates the NPC1 promoter. Potency, µM (series often up to 9.22 µM), inactives show top-dose activation, actives largely listed as activators. 320,000 tested, 2.4% active. Huh7 NPC1 promoter luciferase reporter, 24 h; further: % of control where 0% means no effect; nearly all actives have a fitted effect of over 60% in size
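Luciferase expression driven by the NPC1 promoter was measured in stably transfected Huh7 cells after a 24 h compound incubation, using a luciferase reagent and a luminescence read.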
Luc counter: Kinase-Glo luciferase inhibition (counter-screen); Q27757; Kinase-Glo luciferase, ATP luminescence, 8 min; Potency, µM (top dose mostly 38.3 µM), for inactives: top-dose activity change, negative = inhibition, usual class: inhibitors; 200,000 tested, 0.28% active; further: on the % scale 0 is the no-effect control and ±100 the full control effect; nearly all actives have a fitted effect of over 60% in size
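Substrate mix (final 50 mM imidazole pH 7.2, 50 mM KCl, 7 mM MgCl2, 10 uM ATP, 0.01% Tween 20, 0.05% BSA) plus pin-tool compound, then Kinase-Glo detection mix; 8 min ambient, luminescence read.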
FLuc counter: firefly luciferase modulation, counter-screen for miR-21 project. AID 588342. 360,000 tested, 6.9% active. Potency, µM (highest dose often 57.5 µM), inactives show top-dose activity change, negative = inhibition, usual class: inhibitors. P08659. purified FLuc, Km substrates, luminescence inhibition;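 further: plate controls were vehicle for no effect and reference inhibitor for full effect; nearly all actives have a fitted effect of over 55% in size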
Target sequence (P08659 whole entry, looked up): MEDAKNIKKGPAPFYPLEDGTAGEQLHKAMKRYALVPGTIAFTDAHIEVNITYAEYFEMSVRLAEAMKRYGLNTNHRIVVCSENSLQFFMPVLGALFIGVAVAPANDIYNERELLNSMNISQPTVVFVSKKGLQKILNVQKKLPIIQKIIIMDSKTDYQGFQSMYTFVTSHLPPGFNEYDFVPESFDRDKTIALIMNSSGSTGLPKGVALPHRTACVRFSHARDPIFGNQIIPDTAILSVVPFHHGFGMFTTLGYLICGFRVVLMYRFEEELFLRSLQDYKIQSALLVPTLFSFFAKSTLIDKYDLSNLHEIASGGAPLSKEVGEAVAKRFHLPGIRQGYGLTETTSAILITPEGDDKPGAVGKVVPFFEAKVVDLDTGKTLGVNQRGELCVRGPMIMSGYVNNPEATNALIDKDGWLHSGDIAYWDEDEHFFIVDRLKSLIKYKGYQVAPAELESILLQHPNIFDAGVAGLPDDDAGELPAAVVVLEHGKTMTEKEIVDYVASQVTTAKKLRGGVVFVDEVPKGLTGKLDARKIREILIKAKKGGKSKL
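Purified P. pyralis luciferase, 10 nM final, with Km-level 10 uM D-luciferin and 10 uM ATP in 50 mM Tris acetate pH 7.5, 10 mM Mg acetate, 0.01% Tween-20, 0.05% BSA; 6-point qHTS titration about 60 µM downward; luminescence read.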
* marks the source's active call; other numbers are inactive results; ? = inconclusive; . = no result shown; [ ] = remark or other dose. The call rests on the fitted dose curve; in most records, active means well fitted curve in the direction sought with a large enough effect; inconclusive means small, poorly fitted or top-dose-only effect, or another doubt; inactive means no such curve, though single readings can be large; an effect the other way counts as inactive or inconclusive. Potency means the concentration at half of the fitted maximal effect.

SMILES | SMN2 splice up | Rab9 prom act | NPC1 promoter act | Luc counter | FLuc counter
O=C(Nc1ccc(N2CCCC2=O)cc1)c1cccc(F)c1 | 7.08µM* | 3.16µM* | 1.58µM* | 7.94µM* | 5.36µM*
COCCn1c(C)cc(C(=O)COC(=O)c2cccc(O)c2)c1C | . | ? | ? | . | 0.107µM*
COc1ccccc1N/N=C/c1ccc2c(c1)OCO2 | -14.7% | 0.7% | 10.4% | -1.3% | 9.53µM*
CCCOC(=O)Nc1nc2ccccc2o1 | ? | 2.51µM* | 2.24µM* | -10.4% | 13.5µM*
O=C(Oc1ccc(-c2nnco2)cc1)c1ccco1 | . | -3.2% | -1.4% | . | -17.6%
Cc1ccc(NC(=O)N2CCCC2)cc1Cl | 16.2% | 28.4% | 16.7% | -4.1% | -19.8%
N[C@@H](CNO)C(=O)O | -10.8%[9.22 µM] | . | . | -1.5%[7.66 µM] | .
CCOC(=O)c1sc(NC(=O)c2cc3c(s2)CCC(C)C3)nc1C (centres undefined) | 6.5% | -30.2% | -34.9% | -2.2% | 4.78µM*
Cc1ccc(NC(=O)Nc2cccc(C)n2)c(C)c1 | . | ? | 21.5% | . | ?
O=C(CN1C(=O)c2ccccc2S1(=O)=O)NC1CCCCCC1 | 16.4% | 26.8% | 13.1% | -0.8% | ?
O=C(Nc1cnc2ccccc2c1)c1cccc(-n2cnnn2)c1 | ? | 4.47µM* | 3.98µM* | -1.8% | 23.9µM*
CCOc1ccccc1NC=C1C(=O)OC(C)(C)OC1=O | -4.1% | 1.7% | 17.3% | -3.0% | ?
COc1ccccc1CNc1ccc(N2CCCCC2)cc1 | 7.1% | 16.8% | 15.7% | -1.1% | 15.1µM*
COc1ccccc1C(=O)NCCC(=O)Nc1nc2ccccc2[nH]1 | . | -2.0% | 2.3% | . | -14.4%
Cn1c(/C=C/c2ccccc2)nc2ccccc21 | . | ? | 0.562µM* | 7.08µM* | 0.135µM*
Cc1nnc(SCC(=O)Nc2ccccc2)c2ccccc12 | . | 12.8% | 21.8% | . | 16.9µM*
Cc1ccc(NC(=O)c2cc3ccccc3o2)cc1S(=O)(=O)N(C)C | 12.6µM* | 2.51µM* | 3.16µM* | -3.0% | 0.849µM*
CCc1nn2cc(-c3ccccc3)nc2s1 | 1.41µM* | 0.126µM* | 0.112µM* | 10µM* | 0.477µM*
C=C1c2cccc(C(F)(F)F)c2O[C@H](C(=O)OCC)C1OC (mixture of isomers) | . | . | . | 3.8%[39.9 µM] | .
Cc1cnc(NC(=O)C2CCCO2)s1 (centres undefined) | -3.3% | 13.8% | -6.8% | 2.1% | 2.1%
CN(C)C=Nc1ccc2nc3c(cc2c1)[nH]c1ccccc13 | . | 1.41µM* | 1.26µM* | . | 1.35µM*
CCOC(=O)N1CCC(N2C(=O)c3ccccc3C2Nc2ccc3c(c2)OCCO3)CC1 (centres undefined) | -25.3% | 10.6% | 0.6% | -5.5% | 21.3µM*
COc1ccc(-c2cn3nc4c(nc3n2)CCCC4)cc1 | ? | 0.355µM* | 0.447µM* | -26.1% | 0.536µM*
CCOC(=O)c1c(C)sc(-c2c(-c3ccc4c(c3)OCCO4)[nH]c3c2c(=O)n(C)c(=O)n3C)c1O | . | . | . | . | 3.4%
Nc1nc(Nc2ccccc2F)sc1C(=O)c1ccccc1 | . | 0.708µM* | ? | . | 6.01µM*
SMILES | SMN2 splice up | Rab9 prom act | NPC1 promoter act | Luc counter | FLuc counter
COc1ccc(Nc2ncnc3c2oc2ccccc23)cc1 | 11.2µM* | 1.26µM* | 2.51µM* | 6.9% | 9.53µM*
CC1CCCCN1C(=O)CSc1nnc(-c2ccccc2Cl)o1 (centres undefined) | -18.2% | . | . | . | -15.9%
CCOC(=O)c1c(NC(=O)c2c(C)noc2C)sc2c1CCCCC2 | 0.1% | -4.2% | 0.2% | 0.0% | -1.4%
O=C1c2ccccc2C(=O)C1(CO)c1ccc(OC(F)F)cc1 | . | 0.447µM* | ? | . | 0.953µM*
O=S(=O)(Nc1cccc(-c2ccc(N3CCCCCC3)nn2)c1)c1ccc(C(F)(F)F)cc1 | . | ? | 22.8% | . | 9.53µM*
CCCN1CCN(c2cc3c(cc2F)c(=O)c(S(=O)(=O)c2ccc(CC)cc2)cn3CC)CC1 | . | . | . | . | -0.8%
COc1cccc(NC(=O)N2CCCC2)c1 | -2.3% | 1.0% | 0.7% | -4.0% | 1.0%
O=C(Nc1nc2ccccc2s1)c1cccc(N2C(=O)CCC2=O)c1 | . | 4.5% | -5.3% | . | -0.5%
N#C/C(=C\c1ccc(N2CCOCC2)o1)C(=O)Nc1ccc(O)cc1 | 15.8µM* | 25.2% | 21.8% | -0.4% | 5.36µM*
COc1cccc(N(Cc2nnc3n2CCCCC3)C(=O)Nc2cccc(Cl)c2)c1 | . | . | . | . | -4.7%
CCS(=O)(=O)c1ccc(O)c(NC(=O)COc2ccc(OC)cc2)c1 | -7.5% | 1.2% | -4.3% | 1.2% | ?
O=C1CS(=O)(=O)C2(C(=O)N(Cc3ccccc3)c3ccccc32)N1c1ccccc1 (centres undefined) | . | . | . | . | 6.1%
Cc1ccc(NC(=O)c2oc3ccccc3c2NC(=O)c2ccc3c(c2)OCO3)cc1 | -11.1% | 16.3% | 0.7% | -3.6% | 6.75µM*
O=C(c1c[nH]c2ccccc12)N1CCN(c2ccccc2)CC1 | 13.8% | 14.3% | -1.2% | 3.7% | -15.9%
O=[N+]([O-])c1cccc(CSc2nnc3ccccn23)c1 | 1.8% | 0.5% | -4.1% | -2.7% | 6.2%
CCN(CC)S(=O)(=O)c1ccc2c(c1)nc(CCC(=O)Nc1ccc(N3CCOCC3)cc1)n2C | 9.3% | 1.0% | -0.3% | -1.2% | 16.9µM*
Cc1ccc(NC(=O)c2cc(-c3cc(Cl)ccc3O)n[nH]2)cc1C | . | -3.9%[1.84 µM] | -5.2% | . | -8.6%
CCN(CC)c1nn2c(=O)c(C(=O)NCCc3cccc(C)c3)cnc2s1 | . | . | . | . | -14.1%
COc1ccc(NC(=O)Nc2ccccc2SC)cc1 | 12.6µM* | ? | ? | 10µM* | 10.7µM*
COCCNc1oc(-c2ccc(F)cc2)nc1C#N | 4.9% | 26.5% | 19.4% | -2.0% | ?
COc1ccc(-c2onc(C)c2C)cc1S(=O)(=O)NCc1ccc(Br)cc1 | . | . | . | . | -10.1%
Cc1cc(Cl)ccc1NC(=O)CS(=O)(=O)c1cccc2nsnc12 | . | . | . | . | -6.5%
CCOc1ccc(NC(=S)NCc2nc3ccccc3[nH]2)cc1 | 11.0% | -3.1% | -1.7% | -0.3% | -9.5%
CC(=O)/C(C#N)=C1\NC(=O)C(Cc2ccc(C)c(C)c2)S1 (centres undefined) | ? | 11.4% | 9.9% | -1.1% | 21.3µM*
COc1ccc(-n2nc(C(=O)NCC(=O)N3CCN(c4cccc(Cl)c4)CC3)c3ccccc3c2=O)c(OC)c1 | . | -3.7% | -3.1% | . | 7.57µM*
SMILES | SMN2 splice up | Rab9 prom act | NPC1 promoter act | Luc counter | FLuc counter
Cc1ccc(NC(=O)c2c(C)nc(Nc3nc4ccccc4o3)nc2C)cc1 | -8.2% | -1.2% | -0.6% | -2.7% | 0.7%
CCCc1c(O)nc(SC2CC(=O)N(c3ccc(OC)cc3)C2=O)[nH]c1=O (centres undefined) | . | -0.9% | 2.7% | . | 6.8%
Cc1ccc(C(=O)Nc2ccc(C(=O)N/N=C/c3ccncc3)cc2)cc1 | 2.6% | 13.2% | -11.9% | -0.4% | -2.1%
CCN(CC)C(=O)CCCOc1ccc(Cl)cc1Cl | -0.7% | ? | 3.16µM* | -9.0% | ?
CCOc1ccc(NC(=O)Cn2nnc(C(=O)NCCc3ccc(OC)c(OC)c3)c2N)cc1 | -8.8% | 4.9% | 1.9% | 10.8% | -0.8%
Cc1ccc(OC(=O)c2cccc(S(=O)(=O)N(C)C)c2)c(-n2nc3ccccc3n2)c1 | ? | 2.82µM* | 3.55µM* | 0.8% | -16.6%
Cn1nc(-c2ccccc2F)c2cc(C(=O)NCc3cccc(Cl)c3)sc21 | -29.2% | . | . | . | -7.6%

High-throughput results as filed in PubChem.
